In the library only some 4.7% were active in any assay of this set; here they are far more common.
DRV1 agonist: GPR32 (DRV1) agonism, beta-arrestin recruitment. actives 2.5% (n = 48,000). CHO-K1 GPR32 beta-arrestin PathHunter luminescence, 90 min; zero percent set by DMSO-only wells. activation, % at 76.9 µM. O75388. AID 1346428;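 active means activation of at least 60% and not above a set upper limit, about 1 call in 100 departs from these limits; inconclusive means activation of 40% to 60%, or above that upper limit; inactive means activation under 40%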; further: 0% is about no effect
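Agonism was scored as beta-arrestin recruitment to ProLink-fused GPR32 in stably transfected CHO-K1 cells, giving a chemiluminescent beta-Gal signal; compounds were incubated 90 min at 37 °C.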
FH mod: Identification of activators of human fumarate hydratase by quantitative high-throughput screening. Fumarate hydratase, mitochondrial (Homo sapiens), P07954. FH coupled MDH/diaphorase resazurin fluorescence, 15 min. Potency, µM (highest dose often 79.9 µM), for the others: top-dose activity change, negative = inhibition, hits mostly inhibitors. actives 0.22% (n = 54,000); further: potency means the concentration at half of the fitted maximal effect; on the % scale 0 is the no-effect control and ±100 the full control effect; the screen sought activators but most active calls are inhibition curves; nearly all actives have a fitted effect of over 45% in size
HTT prom inh: inhibitors of huntingtin promoter activity; HEK293 HTT promoter firefly luciferase reporter, 24 h; Potency, µM (titrated, usually from 57.5 µM), without a hit: at the top dose activity change, negative = inhibition, actives largely listed as inhibitors; actives 0.93% (n = 48,000); AID 1508623; further: potency means the concentration at half of the fitted maximal effect; nearly all actives have a fitted effect of over 50% in size
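Quantitative HTS used concentration series of up to 57.5 uM final on HEK293 luciferase reporter cells, 24 h at 37 degrees C. Readout was Dual-Glo firefly luminescence.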
NTMT1 inhibitor: NTMT1 methyltransferase inhibition. NTMT1 MTase-Glo SAH luminescence, purified enzyme. actives 2.5% (n = 59,000). Potency, µM (titrated, usually from 114 µM), inactives show at the highest dose activity change, negative = inhibition, hits mostly inhibitors. Q9BV86;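 further: potency means the concentration at half of the fitted maximal effect; plate controls were DMSO vehicle for no effect and no enzyme for full effect; nearly all actives have a fitted effect of over 65% in size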
Target sequence (Q9BV86 whole entry, looked up): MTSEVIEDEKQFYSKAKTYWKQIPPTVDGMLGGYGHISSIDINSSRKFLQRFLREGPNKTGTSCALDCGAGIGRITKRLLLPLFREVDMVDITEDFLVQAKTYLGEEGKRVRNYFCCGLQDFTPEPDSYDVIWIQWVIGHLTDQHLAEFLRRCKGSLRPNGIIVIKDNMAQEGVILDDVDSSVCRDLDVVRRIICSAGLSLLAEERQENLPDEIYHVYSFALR
HTT-AS promoter: HTT-AS promoter activation; actives 0.24% (n = 48,000); HEK293 HTT-AS promoter firefly luciferase reporter, 24 h; response scale: percent change from vehicle, -100% = no light; Potency, µM (top dose mostly 57.5 µM), for inactives: top-dose activity change, positive = activation, hits mostly activators; further: potency means the concentration at half of the fitted maximal effect; nearly all actives have a fitted effect of over 55% in size
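HEK293 Fluc reporter, 2,500 cells/well, 24 h pre-culture; cpds up to 57.5 uM final, 24 h 37 degrees C; Dual-Glo, 10 min RT; normalized vehicle = 0%, zero RLU = -100%.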
DYRK1A inh: inhibitors of human DYRK1A kinase; shares compounds with NTMT1 inhibitor; Potency, µM (doses to about 76.9 µM), inactives show top-dose activity change, negative = inhibition, actives largely listed as inhibitors; recombinant DYRK1A, Kinase-Glo ATP depletion luminescence; actives 80% (n = 100)
NNMT counter: blocks human NNMT methyltransferase; shares compounds with NTMT1 inhibitor; NNMT MTase-Glo luminescence, SAH detection; Potency, µM (titrated, usually from 57.1 µM), for inactives: top-dose activity, negative = inhibition, actives largely listed as inhibitors; actives 10% (n = 120)
Target sequence (P40261 whole entry, looked up): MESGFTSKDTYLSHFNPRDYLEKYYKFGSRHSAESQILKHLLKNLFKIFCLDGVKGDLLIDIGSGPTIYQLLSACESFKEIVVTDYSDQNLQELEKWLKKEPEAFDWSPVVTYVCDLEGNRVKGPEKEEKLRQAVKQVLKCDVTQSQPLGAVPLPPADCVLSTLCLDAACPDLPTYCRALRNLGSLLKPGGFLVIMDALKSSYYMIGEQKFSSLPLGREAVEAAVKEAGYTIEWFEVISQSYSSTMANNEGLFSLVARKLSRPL
An asterisk follows results filed as active; ? = inconclusive; / = no result shown; [ ] = another dose, or the depositor's remark. Unless noted, the call rests on the fitted dose curve; in most records, active means well fitted curve in the direction sought with a large enough effect; inconclusive means small, poorly fitted or top-dose-only effect, or another doubt; inactive means no such curve, though single readings can be large; an effect the other way counts as inactive or inconclusive.

SMILES	DRV1 agonist	FH mod	HTT prom inh	NTMT1 inhibitor	HTT-AS promoter	NNMT counter	others
Cc1nc(CNc2ncnc3ccc(-c4oc(-c5ccccc5)nc4C)cc23)cs1	/	/	/	?	/	/	DYRK1A inh=?
CCCCCOC(=O)Nc1nc(=O)n([C@@H]2O[C@H](C)[C@@H](O)C2O)cc1F (some centres undefined)	/	14.8%[53.3 µM]	-2.6%	35.1%[57.5 µM]	9.8%	/
Cc1ccc(CCNC(=O)c2c[nH]c3ccc(S(=O)(=O)Nc4ccc(C)cc4C)cc3c2=O)cc1	-21.9	-6.3%	?	0.1%	-29.6%	/
CCOC(=O)c1ccoc1-c1ccc2ncnc(NCCc3cnc[nH]3)c2c1	/	/	/	-8.7%	/	/	DYRK1A inh=?
COc1cccc(NC(=O)CC2Nc3cc(C)c(C)cc3NC2=O)c1 (centres undefined)	-24.2	0.7%	-17.0%	28.9%	-0.9%	/
CCOc1cc2ncc(C#N)c(Nc3ccc(F)c(Cl)c3)c2cc1NC(=O)/C=C/CN(C)C	/	-29.3%	/	1.12µM*	/	15.8µM*
COC(=O)c1c(C)oc2ccc(N(C(=O)c3ccncc3)S(=O)(=O)c3c(C)cc(C)cc3C)cc12	12.9	-10.2%	?	-0.9%	-37.9%	/
CC1=C(c2ccc(C(C)C)cc2)S(=O)(=O)N=C1N1CCC(C(=O)Nc2ccc(C)cc2)CC1	?	1.3%	-26.8%	-13.3%	-30.4%	/
CC1CCN(S(=O)(=O)N2CCC(C(=O)NCc3ccccc3Cl)CC2)CC1	-9.0	0.6%	?	21.4%	-31.2%	/
CCOc1ccc(CNC(=O)c2ccc3[nH]c(C)c(C)c3c2)cc1OC	-2.5	-7.7%	-5.9%	-2.4%	-15.1%	/
c1nc(NCc2ccc3c(c2)OCO3)c2cc(-c3ccoc3)ccc2n1	/	/	/	1.2%	/	/
Cc1ccc(-c2ccc3ncc4c(c3n2)n(C2CCN(C(=O)[C@H](C)O)CC2)c(=O)n4C)cn1	/	-4.0%	/	15.8µM*	/	?
CC(C)c1ccc(C(=O)Nc2ccc(-c3nc4ccccc4s3)c(Cl)c2)cc1	23.9	-5.6%	?	8.6%	-16.6%	/
O=C1CCc2cc(S(=O)(=O)Nc3cc(F)cc(Cl)c3)c(F)cc2N1	/	/	/	2.8%	/	/
COc1ccc(CCNC(=O)c2cc(Nc3cc(C)cc(C)c3)nc3ccccc23)cc1OC	-5.3	?	-19.6%	12.2%	-32.9%	/
COC(=O)Nc1nc2ccc(S(=O)c3ccccc3)cc2[nH]1 (centres undefined)	32.8	-6.6%[53.3 µM]	-14.6%	4.8%[57.5 µM]	-19.0%	/
COc1cccc(-c2ccc(=O)n(CC(=O)NCCc3ccccc3)n2)c1	/	/	/	36.1%	/	/
COc1cc2nc(N3CCN(C(=O)c4ccco4)C4CCCCC43)nc(N)c2cc1OC (centres undefined)	/	-6.8%	/	?	/	23.6%
Cn1ccc2cc(-c3ccc4ncnc(NCc5cccs5)c4c3)ccc21	/	/	/	-6.0%[57.5 µM]	/	/	DYRK1A inh=?
CCc1ccc(NC(=O)c2sc3nc(C)c(Cl)c(C)c3c2NC(=O)c2ccccc2OC)cc1	-0.8	1.4%	1.5%	2.5%	-1.0%	/
CN(C)c1ccc(CNC(=O)C2CCCN(S(=O)(=O)c3ccc4c(c3)oc(=O)n4C)C2)cc1 (centres undefined)	19.9	-4.6%	-9.9%	-25.3%	-11.5%	/
COc1c/c(=C2\C=c3ccccc3=N2)[nH]/c1=C/c1[nH]c(C)cc1C	/	/	/	/	/	?
CCCOc1ccc(C(=O)Nc2ccc(NC(=O)c3ccccc3)c(C)c2)cc1	-7.5	8.0%	-6.0%	-1.8%	-8.4%	/
Cc1occc1-c1ccc2ncnc(NCCc3cnc[nH]3)c2c1	/	/	/	?	/	/	DYRK1A inh=9.23µM*
CCc1ccccc1N(C)S(=O)(=O)c1ccc2[nH]cc(C(=O)NCCOC)c(=O)c2c1	-6.9	-12.1%	?	6.8%	-22.5%	/
SMILES	DRV1 agonist	FH mod	HTT prom inh	NTMT1 inhibitor	HTT-AS promoter	NNMT counter	others
CN(C)C/C=C/C(=O)Nc1cc2c(Nc3ccc(F)c(Cl)c3)ncnc2cc1OC1CCOC1 (centres undefined)	/	16.3%	/	6.31µM*	/	?
Cc1nc(CNc2ncnc3ccc(-c4sc(C)nc4C)cc23)cs1	/	/	/	?	/	/	DYRK1A inh=8.23µM*
CCOC(=O)c1c(C)oc2nc(C)nc(NCc3cccc(Cl)c3)c12	4.2	-19.7%	-10.0%	-9.3%	-15.9%	/
C[C@@H](Oc1cc(-c2cnn(C3CCNCC3)c2)cnc1N)c1c(Cl)ccc(F)c1Cl	/	-8.0%	?	17.8µM*	-24.6%	?
Nc1ncnc2c1nc(N)n2[C@@H]1O[C@H](CO)[C@@H](O)[C@H]1O	/	-1.1%	/	125.4%[57.5 µM]	/	18.6%
COc1cccc(C2c3c(ncn(-c4ccccc4OC)c3=N)Oc3ccc4ccccc4c32)c1 (centres undefined)	/	/	/	-11.5%[57.5 µM]	/	/
CCC(C(=O)Nc1cccc(C#N)c1)n1c(=O)c(-c2ccccc2NC(C)=O)nc2ccccc21 (centres undefined)	-39.6	?	?	3.7%	-51.7%	/
CN(C)C/C=C/C(=O)Nc1cccc(C(=O)Nc2cccc(Nc3ncc(Cl)c(-c4c[nH]c5ccccc45)n3)c2)c1	/	11.5%	/	?	/	/
c1nc(NCCc2cnc[nH]2)c2cc(-c3ccoc3)ccc2n1	/	/	/	-2.0%	/	/	DYRK1A inh=4.12µM*

Screens: PubChem BioAssay, National Center for Advancing Translational Sciences (NCATS)
